# The supplement of paper PMC10849652
# Of roughly 8,800 targets only a part is listed; those with a hit were picked by preference. About 0.5% of all pairs of compound and target were hits. Unmarked numbers belong to inactive results.
# Assays:
# Assay in all cases: log2 fold change, soluble protein after heating vs DMSO (PISA); higher = thermal stabilisation; K562 lysate, 10 uM; active = over 0.2 and 3.5 SD of the protein, either way, in both replicates (recomputed)
# lapatinib = compound: CS(=O)(=O)CCNCc1ccc(-c2ccc3ncnc(Nc4ccc(OCc5cccc(F)c5)c(Cl)c4)c3c2)o1 [lapatinib]
# Summary of the method: (§1)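 Soluble protein was defined as the supernatant remaining after 21,000xg for 90 min, following pooling of heated aliquots and adjustment to 0.5% NP-40 at 4°C. Before that, crude K562 extract at 1 mg/mL protein in PBS pH 7.4 with 1 mM MgCl2 was treated with 10 μM compound for 30 min and heated for 3 min across 48°C-58°C. Quantification used TMTpro 16plex LC-MS/MS with channel sums equalised, and values are log-two fold changes in thermal stability relative to solvent controls from duplicates.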
# pictilisib = compound: CS(=O)(=O)N1CCN(Cc2cc3nc(-c4cccc5[nH]ncc45)nc(N4CCOCC4)c3s2)CC1 [pictilisib]
# Summary of the method: as §1
# crizotinib = compound: C[C@@H](Oc1cc(-c2cnn(C3CCNCC3)c2)cnc1N)c1c(Cl)ccc(F)c1Cl [crizotinib]
# Summary of the method: as §1
# [1] = compound: C[C@H](C1=CC=C(C=C1)C(=O)NC2=C3C=CNC3=NC=C2)N
# Summary of the method: as §1
# duvelisib = compound: C[C@H](Nc1ncnc2nc[nH]c12)c1cc2cccc(Cl)c2c(=O)n1-c1ccccc1 [duvelisib]
# Summary of the method: as §1
# gandotinib = compound: Cc1cc(Nc2cc(CN3CCOCC3)c3nc(C)c(Cc4ccc(Cl)cc4F)n3n2)n[nH]1 [gandotinib]
# Summary of the method: as §1
# tozasertib = compound: Cc1cc(Nc2cc(N3CCN(C)CC3)nc(Sc3ccc(NC(=O)C4CC4)cc3)n2)n[nH]1 [tozasertib]
# Summary of the method: as §1
# doramapimod = compound: Cc1ccc(-n2nc(C(C)(C)C)cc2NC(=O)Nc2ccc(OCCN3CCOCC3)c3ccccc23)cc1 [doramapimod]
# Summary of the method: as §1
# bafetinib = compound: Cc1ccc(NC(=O)c2ccc(CN3CC[C@H](N(C)C)C3)c(C(F)(F)F)c2)cc1Nc1nccc(-c2cncnc2)n1 [bafetinib]
# Summary of the method: as §1
# [2] = compound: Cc1cccc(CC(=O)N2CCc3c2ccc(-c2cn(C)c4ncnc(N)c24)c3F)n1
# Summary of the method: as §1
# Sequence of UniProt P0DPD7 (P0DPD7 whole entry, looked up): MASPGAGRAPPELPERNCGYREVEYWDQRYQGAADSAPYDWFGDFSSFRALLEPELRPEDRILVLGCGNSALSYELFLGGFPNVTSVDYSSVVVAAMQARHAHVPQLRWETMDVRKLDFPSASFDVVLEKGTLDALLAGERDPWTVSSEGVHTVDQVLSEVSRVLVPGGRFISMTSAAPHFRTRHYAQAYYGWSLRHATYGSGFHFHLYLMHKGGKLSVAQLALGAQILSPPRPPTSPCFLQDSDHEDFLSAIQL
# Sequence of UniProt Q92616 (Q92616 whole entry, looked up): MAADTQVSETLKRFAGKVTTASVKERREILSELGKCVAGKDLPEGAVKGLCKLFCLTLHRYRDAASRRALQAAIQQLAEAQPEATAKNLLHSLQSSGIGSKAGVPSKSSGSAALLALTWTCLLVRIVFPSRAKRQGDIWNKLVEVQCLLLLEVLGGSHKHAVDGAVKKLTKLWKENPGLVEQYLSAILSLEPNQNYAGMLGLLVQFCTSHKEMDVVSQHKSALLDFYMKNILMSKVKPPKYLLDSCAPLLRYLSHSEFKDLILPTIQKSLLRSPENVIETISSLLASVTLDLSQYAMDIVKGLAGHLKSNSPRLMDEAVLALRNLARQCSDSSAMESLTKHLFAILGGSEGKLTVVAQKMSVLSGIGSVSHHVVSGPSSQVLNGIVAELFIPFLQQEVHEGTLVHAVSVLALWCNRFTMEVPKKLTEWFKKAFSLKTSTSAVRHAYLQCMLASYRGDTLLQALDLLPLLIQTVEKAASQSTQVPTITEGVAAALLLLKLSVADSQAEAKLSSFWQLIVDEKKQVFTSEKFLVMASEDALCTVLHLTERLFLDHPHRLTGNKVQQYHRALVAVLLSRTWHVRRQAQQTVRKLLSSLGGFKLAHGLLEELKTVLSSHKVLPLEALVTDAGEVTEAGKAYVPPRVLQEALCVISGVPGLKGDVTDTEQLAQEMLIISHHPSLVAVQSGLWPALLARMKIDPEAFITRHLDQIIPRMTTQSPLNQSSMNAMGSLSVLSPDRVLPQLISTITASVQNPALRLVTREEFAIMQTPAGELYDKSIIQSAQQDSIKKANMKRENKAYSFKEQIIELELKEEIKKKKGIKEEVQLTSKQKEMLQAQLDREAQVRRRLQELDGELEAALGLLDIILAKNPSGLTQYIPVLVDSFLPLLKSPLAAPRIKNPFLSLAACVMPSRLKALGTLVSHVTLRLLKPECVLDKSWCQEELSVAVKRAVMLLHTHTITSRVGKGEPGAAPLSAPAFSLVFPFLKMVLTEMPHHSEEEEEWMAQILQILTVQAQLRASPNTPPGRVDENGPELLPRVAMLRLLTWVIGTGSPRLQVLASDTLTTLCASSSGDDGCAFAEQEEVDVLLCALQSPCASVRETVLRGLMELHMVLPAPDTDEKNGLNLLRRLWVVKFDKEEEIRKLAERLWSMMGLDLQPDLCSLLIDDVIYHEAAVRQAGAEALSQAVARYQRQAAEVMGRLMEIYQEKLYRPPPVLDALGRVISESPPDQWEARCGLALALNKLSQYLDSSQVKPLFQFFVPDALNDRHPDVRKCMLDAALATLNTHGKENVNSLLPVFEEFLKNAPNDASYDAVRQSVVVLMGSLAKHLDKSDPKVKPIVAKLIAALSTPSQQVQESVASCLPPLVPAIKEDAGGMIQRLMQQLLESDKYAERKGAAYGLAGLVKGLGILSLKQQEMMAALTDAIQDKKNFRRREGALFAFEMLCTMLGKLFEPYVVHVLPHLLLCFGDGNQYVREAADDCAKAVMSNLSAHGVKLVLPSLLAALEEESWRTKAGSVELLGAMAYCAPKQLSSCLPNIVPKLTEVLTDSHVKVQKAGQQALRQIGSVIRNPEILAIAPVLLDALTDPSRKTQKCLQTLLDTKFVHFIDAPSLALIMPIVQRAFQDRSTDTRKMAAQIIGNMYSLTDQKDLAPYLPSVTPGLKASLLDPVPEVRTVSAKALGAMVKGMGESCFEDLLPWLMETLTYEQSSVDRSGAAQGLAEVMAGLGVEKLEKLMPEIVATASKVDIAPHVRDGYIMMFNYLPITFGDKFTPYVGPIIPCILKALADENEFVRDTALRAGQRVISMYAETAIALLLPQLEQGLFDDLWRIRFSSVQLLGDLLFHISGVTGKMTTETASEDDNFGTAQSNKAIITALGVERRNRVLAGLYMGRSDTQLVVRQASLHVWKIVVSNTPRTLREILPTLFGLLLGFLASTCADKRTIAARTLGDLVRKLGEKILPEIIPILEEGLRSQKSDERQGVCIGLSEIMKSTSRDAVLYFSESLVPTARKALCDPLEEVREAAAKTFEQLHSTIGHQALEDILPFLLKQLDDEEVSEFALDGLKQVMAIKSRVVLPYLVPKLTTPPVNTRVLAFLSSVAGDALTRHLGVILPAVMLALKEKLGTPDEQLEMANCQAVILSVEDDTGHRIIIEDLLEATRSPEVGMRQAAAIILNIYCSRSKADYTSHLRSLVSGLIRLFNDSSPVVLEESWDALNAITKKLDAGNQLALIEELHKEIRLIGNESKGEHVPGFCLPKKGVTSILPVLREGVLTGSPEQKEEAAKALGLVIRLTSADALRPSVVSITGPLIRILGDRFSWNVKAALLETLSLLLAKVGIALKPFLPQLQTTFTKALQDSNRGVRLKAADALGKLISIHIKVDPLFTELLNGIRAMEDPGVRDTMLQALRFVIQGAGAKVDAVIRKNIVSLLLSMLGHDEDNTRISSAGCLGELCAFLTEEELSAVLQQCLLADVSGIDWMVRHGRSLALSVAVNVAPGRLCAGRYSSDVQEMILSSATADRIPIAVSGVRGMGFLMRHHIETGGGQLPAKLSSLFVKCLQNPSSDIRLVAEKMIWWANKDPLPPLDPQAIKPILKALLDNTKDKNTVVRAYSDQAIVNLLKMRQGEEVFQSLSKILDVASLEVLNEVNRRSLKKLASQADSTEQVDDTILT
# Sequence of UniProt Q8TEQ6 (Q8TEQ6 whole entry, looked up): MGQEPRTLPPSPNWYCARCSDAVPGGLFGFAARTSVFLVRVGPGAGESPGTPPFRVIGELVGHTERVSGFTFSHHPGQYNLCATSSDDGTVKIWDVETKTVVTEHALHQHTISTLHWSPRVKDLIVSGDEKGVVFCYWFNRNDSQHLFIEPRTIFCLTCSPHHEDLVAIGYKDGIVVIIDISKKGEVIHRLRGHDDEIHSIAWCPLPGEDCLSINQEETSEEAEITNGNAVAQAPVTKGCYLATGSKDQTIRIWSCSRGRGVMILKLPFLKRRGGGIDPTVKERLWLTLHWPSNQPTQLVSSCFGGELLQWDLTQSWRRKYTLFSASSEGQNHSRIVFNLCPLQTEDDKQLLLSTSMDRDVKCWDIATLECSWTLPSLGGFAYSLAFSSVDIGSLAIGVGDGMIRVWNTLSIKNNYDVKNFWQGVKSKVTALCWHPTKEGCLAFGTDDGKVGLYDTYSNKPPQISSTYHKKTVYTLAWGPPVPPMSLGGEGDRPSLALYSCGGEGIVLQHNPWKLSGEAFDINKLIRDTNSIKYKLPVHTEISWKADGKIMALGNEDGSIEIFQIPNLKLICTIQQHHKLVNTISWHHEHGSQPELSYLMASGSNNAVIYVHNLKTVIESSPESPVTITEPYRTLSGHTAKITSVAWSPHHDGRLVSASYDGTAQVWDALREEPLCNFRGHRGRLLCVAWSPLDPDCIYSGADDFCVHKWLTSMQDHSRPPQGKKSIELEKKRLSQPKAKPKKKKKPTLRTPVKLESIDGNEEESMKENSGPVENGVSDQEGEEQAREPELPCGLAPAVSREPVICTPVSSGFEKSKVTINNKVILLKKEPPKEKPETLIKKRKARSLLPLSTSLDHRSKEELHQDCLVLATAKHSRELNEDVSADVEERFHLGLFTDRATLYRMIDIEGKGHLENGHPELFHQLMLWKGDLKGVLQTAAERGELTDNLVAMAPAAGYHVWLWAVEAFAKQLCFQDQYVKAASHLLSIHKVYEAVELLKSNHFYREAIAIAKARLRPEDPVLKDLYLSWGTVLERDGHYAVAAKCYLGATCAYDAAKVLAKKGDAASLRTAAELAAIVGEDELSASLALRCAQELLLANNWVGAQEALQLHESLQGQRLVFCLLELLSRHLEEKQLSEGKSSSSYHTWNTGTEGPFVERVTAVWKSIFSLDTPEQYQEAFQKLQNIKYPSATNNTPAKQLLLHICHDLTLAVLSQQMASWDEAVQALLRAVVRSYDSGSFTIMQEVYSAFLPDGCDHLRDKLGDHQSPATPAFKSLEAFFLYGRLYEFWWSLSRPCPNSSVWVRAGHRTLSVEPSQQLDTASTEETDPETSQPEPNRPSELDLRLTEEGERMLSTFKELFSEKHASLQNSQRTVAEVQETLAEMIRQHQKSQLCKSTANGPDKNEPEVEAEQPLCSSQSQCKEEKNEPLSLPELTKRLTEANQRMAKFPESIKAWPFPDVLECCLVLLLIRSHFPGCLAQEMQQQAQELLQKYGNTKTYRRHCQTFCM
# Sequence of UniProt P54852 (P54852 whole entry, looked up): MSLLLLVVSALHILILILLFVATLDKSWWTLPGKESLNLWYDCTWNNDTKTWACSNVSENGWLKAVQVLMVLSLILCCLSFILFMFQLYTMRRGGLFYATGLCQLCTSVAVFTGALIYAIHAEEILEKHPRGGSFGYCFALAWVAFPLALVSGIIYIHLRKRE
# Sequence of UniProt Q8NEZ5 (Q8NEZ5 whole entry, looked up): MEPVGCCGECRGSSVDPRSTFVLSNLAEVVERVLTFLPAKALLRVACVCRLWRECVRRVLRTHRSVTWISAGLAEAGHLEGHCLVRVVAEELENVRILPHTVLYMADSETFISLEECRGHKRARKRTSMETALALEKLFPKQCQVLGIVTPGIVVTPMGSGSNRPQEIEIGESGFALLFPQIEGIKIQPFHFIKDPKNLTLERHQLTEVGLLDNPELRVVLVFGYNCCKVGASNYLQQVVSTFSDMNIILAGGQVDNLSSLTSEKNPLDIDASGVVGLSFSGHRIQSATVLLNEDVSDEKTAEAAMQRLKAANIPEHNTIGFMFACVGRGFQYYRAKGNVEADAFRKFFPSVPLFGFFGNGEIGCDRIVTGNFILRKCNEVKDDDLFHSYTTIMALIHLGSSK
Target,log2 fold change (lapatinib),log2 fold change (pictilisib),log2 fold change (crizotinib),log2 fold change [1],log2 fold change (duvelisib),log2 fold change (gandotinib),log2 fold change (tozasertib),log2 fold change (doramapimod),log2 fold change (bafetinib),log2 fold change [2]
"EPB41, A0A2R8Y6D0",0.008,-0.14,-0.085,-0.037,-0.086,0.031,0.068,-0.051,-0.031,-0.003
DVL2 (UniProt O14641),0.096,-0.037,-0.056,0.026,0,-0.107,-0.039,0.106,-0.232,0.054
FCHO1 (UniProt O14526),-0.034,0.027,-0.072,-0.061,-0.025,-0.027,0.027,-0.039,-0.141,0.058
FBLL1 (UniProt A6NHQ2),0.014,-0.076,-0.041,-0.277 (active),0.059,0.028,0.047,-0.013,-0.075,0.053
EMP3 (UniProt P54852),0,-0.03,-0.002,-0.763 (active),0,0.351 (active),-0.078,0.029,-0.019,0.329 (active)
GEMIN5 (UniProt Q8TEQ6),-0.025,-0.006,-0.069,-0.029,0.001,-0.087,0.009,0.012,-0.053,0.017
EEF1AKMT4 (UniProt P0DPD7),-0.052,0.009,-0.012,-0.046,-0.038,0.067,-0.072,-0.038,-0.171,0.193
"ENO1, A0A2R8YEM5",-0.016,-0.037,0.017,-0.469 (active),0,0.185,0.001,-0.006,0.036,0.244 (active)
EXOC2 (UniProt Q96KP1),-0.016,-0.011,-0.099,0.017,-0.032,-0.185,0.001,0.042,-0.056,0.059
FAM118B (UniProt Q9BPY3),0.022,-0.013,-0.093,-0.022,0.045,-0.044,-0.008,0.048,0.008,0.037
DSN1 (UniProt Q9H410),0.009,-0.027,-0.016,-0.051,0.004,0.008,0.015,-0.037,-0.026,0.021
GCN1 (UniProt Q92616),-0.034,-0.027,-0.125,-0.002,0.008,-0.121,0.017,0.019,-0.049,0.053
FHOD1 (UniProt Q9Y613),-0.018,-0.011,-0.014,0.017,-0.023,-0.141,0.008,0.045,-0.063,0.035
FBXO22 (UniProt Q8NEZ5),-0.035,-0.027,-0.035,0.035,-0.012,-0.03,0,0.034,-0.049,-0.039
ENSA isoform 3 (UniProt O43768),0.021,0.02,0.058,0.103,0.049,-0.042,-0.027,-0.068,0.058,-0.103
